Hits are enriched below; roughly 21% of the tested compounds scored in any of these assays.
Shiga toxin inh – Shiga toxin inhibition; inhibition, % at 38.7 µM; 290,000 tested, 9.2% active; Vero cells, Shiga toxin protein synthesis inhibition reporter; in the data active = inhibition mostly above about 28%, no sharp cut-off; inactive = mostly below about 43%; note: 0% is about no effect
Pf growth 48h – inhibits P. falciparum growth in the first generation, 48 h; AID 504832; Potency, µM (series often up to 28.7 µM), without a hit: at the top dose activity change, negative = inhibition, most hits filed as inhibitors; P. falciparum luciferase growth in erythrocytes, 48 h; 310,000 tested, 5.9% active; note: potency is the fitted concentration of half-maximal effect; % is set by controls: 0 for no effect and ±100 for the full control effect
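First compound was added to culture medium, then infected red cells at 0.1% parasitemia and 2% hematocrit (final). After incubation at 37 C under 5% CO2, luciferase detection reagent was dispensed and light output recorded.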
NS1 function inh – inhibitors of influenza NS1 protein function; AID 2326; Potency, µM (top dose mostly 46.1 µM), for inactives: top-dose activity, positive = more growth; 270,000 tested, 0.4% active; calls by dose curve; note: potency is the fitted concentration of half-maximal effect; actives are rising curves; nearly all actives have a fitted effect of over 50% in size
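S. cerevisiae expressing influenza A NS1, grown in glucose, washed, then diluted 1:100 into pH 6.0 -URA galactose medium with 23 nl compound. Growth recovery read as OD600; NS1-free strain serves as control.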
Pf growth 96h – inhibits malaria parasite growth, 96 h. P. falciparum luciferase reporter growth, 96 h. 320,000 tested, 6.9% active. Potency, µM (series often up to 28.7 µM), without a hit: at the highest dose activity change, negative = inhibition, usual class: inhibitors; note: potency is the fitted concentration of half-maximal effect; % is set by controls: 0 for no effect and ±100 for the full control effect
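Luminescence readout: decreased luciferase signal marks inhibited growth of reporter-expressing P. falciparum in infected red cells (2% hematocrit, 0.05% parasitemia final), exposed to compound two generations (96 h, 37 C, 5% CO2).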
Cycloheximide cs – affects cycloheximide protein synthesis inhibition readout, counter-screen; cell reporter, cycloheximide protein synthesis inhibition counterscreen; max response, %; 300,000 tested, 12% active; AID 2314; in the data active = max response mostly above about 13%, no sharp cut-off; inactive = mostly below about 14%; note: read at 38.3 µM for the half of the compounds with a filed dose; 0% is about no effect
FBPA Giardia inh – inhibitors of Giardia lamblia fructose-1,6-bisphosphate aldolase | 290,000 tested, 0.71% active | A8B2U2 | Potency, µM (highest dose often 59.6 µM), for inactives: top-dose activity, negative = inhibition, usual class: inhibitors | AID 2451 | purified Giardia FBPA; note: potency is the fitted concentration of half-maximal effect; % is set by controls: 0 for no effect and ±100 for the full control effect; nearly all actives have a fitted effect of over 55% in size
Target sequence (A8B2U2 whole entry, looked up): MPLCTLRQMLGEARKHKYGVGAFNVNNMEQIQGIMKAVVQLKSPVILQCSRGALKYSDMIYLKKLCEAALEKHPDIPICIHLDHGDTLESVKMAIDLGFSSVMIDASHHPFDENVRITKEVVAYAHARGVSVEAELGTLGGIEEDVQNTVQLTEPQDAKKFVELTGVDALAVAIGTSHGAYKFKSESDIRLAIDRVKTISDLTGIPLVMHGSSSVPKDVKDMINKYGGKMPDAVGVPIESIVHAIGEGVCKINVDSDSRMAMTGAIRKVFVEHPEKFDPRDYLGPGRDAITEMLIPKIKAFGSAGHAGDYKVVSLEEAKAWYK
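Giardia FBPA (40 nM reagent) was preincubated 10 min at RT with compound (up to 57.5 uM final), then substrate plus GAPDH/TPI/NAD/arsenate coupling system with diaphorase/resazurin was added; resorufin fluorescence (525/598 nm) was read after 20 min.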
The depositor's hits bear a star; ? = inconclusive; · = no result given; + = active, no number; [ ] = another dose, or the depositor's remark. Unless noted, calls come from the whole dose curve; as a rule, active = well fitted curve in the direction sought with a large enough effect; inconclusive = small, poorly fitted or top-dose-only effect, or another doubt; inactive = no such curve, though single readings can be large; an effect the other way counts as inactive or inconclusive.

SMILES	Shiga toxin inh	Pf growth 48h	NS1 function inh	Pf growth 96h	Cycloheximide cs	FBPA Giardia inh
CC1C/C(=N/N=C2/NC(=O)CS2)CC(C)(C)C1 (configuration not stated)	36.9	-12.0%	-3.4%	10.4µM*	-2.1	6.5%
Cn1cc([N+](=O)[O-])c(C(=O)N2CCN(Cc3ccc4c(c3)OCO4)CC2)n1	20.0	18.4%	?	-2.7%	-1.0	·
Cc1ccc(S(=O)(=O)Nc2cccc(-c3ccc(N4CCCCCC4)nn3)c2)cc1C	114.8*	22.0%	4.0%	13.1µM*	39.3*	0.8%
COc1ccc(CCNC(=O)CSc2ccc(Br)cc2)cc1OC	13.5	-9.5%	·	-4.3%	12.1	3.6%
Cc1ccc2cc(NC(=O)Cc3ccccc3)ccc2n1	91.7*	263.2%	-5.8%	134.8%	53.3*	-3.9%
CN(C)c1ccc(C(CNC(=O)COc2ccc(Cl)cc2)N2CCCC2)cc1 (configuration not stated)	2.7	-17.6%	-0.9%	6.57µM*	-0.9	-6.0%
CC(=O)c1ccccc1OCCOCCOCCOc1ccccc1C(C)=O	-9.9	-4.7%	4.2%	?	-1.0	28.4%
COc1ccc(NC(=O)c2cc(SC)ccc2Cl)cc1	9.5	-6.9%	-1.4%	-12.3%	-3.3	-4.9%
Nc1c(Cl)ncnc1N/N=C/c1ccc(O)cc1	47.1*	71.9%	-5.5%	74.1%	25.6*	-21.7%
Cc1sc2ncnc(N/N=C/c3ccc(O)cc3)c2c1C	15.7	12.9%	-22.4%	?	16.0	-23.9%
COc1ccc(C[C@@H](NS(=O)(=O)c2ccc(C(=O)O)cc2)C(=O)O)cc1	-10.2	-27.0%	·	-5.0%	10.0	2.4%
CCOC(=O)N1CCN(C(=O)c2ccccc2N(Cc2ccccc2)S(=O)(=O)c2ccccc2)CC1	22.1	4.65µM*	-6.7%	21.9%	-2.8	0.7%
COc1cccc(-c2noc(-c3cccs3)n2)c1	53.6*	328.0%	-1.7%	·	39.0*	4.1%
COc1ccc(-c2csc(N)n2)cc1	58.0*	140.8%	-7.0%	85.1%	37.4*	-1.3%
O=c1c2c3c(sc2n2cnnc2n1-c1ccccc1)N(Cc1ccccc1)CCC3	-7.0	?	0.8%	4.15µM*	-1.6	-12.0%
COc1ccccc1CNC(=O)CN(c1ccc(C)cc1)S(=O)(=O)c1c(C)nn(C)c1C	15.1	?	-9.6%	4.15µM*	4.8	-0.3%
Cc1ccc(C(C(=O)NCc2ccco2)N(C(=O)CNC(=O)c2cccs2)c2ccc(C)cc2C)cc1 (configuration not stated)	67.7*	?	28.2%	?	15.8*	2.9%
CC(OC(=O)c1ccc(NC(=O)CC#N)cc1)C(=O)NCCC1=CCCCC1 (configuration not stated)	·	9.28µM*	·	10.4µM*	·	·
Cc1ccc(C2SCC(=O)N2Cc2cn3ccsc3n2)o1 (configuration not stated)	1.4	-11.0%	5.2%	14.7µM*	5.3	?
CCOC(=O)NC1=NCC(C)S1 (configuration not stated)	-10.7	41.7%	4.6%	0.6%	5.4	8.9%
FC(F)(F)c1nc2ccccc2nc1N/N=C\c1ccccc1	93.6*	10.3%	-7.8%	16.2%	18.7*	-10.0%
CCOC(=O)c1[nH]c(C)c(C(=O)OCC(=O)NC(C)c2ccc(F)cc2)c1C (configuration not stated)	·	?	·	-26.1%	·	·
COc1ccc(NC(=O)C/C(C)=N/NC(=O)c2cnccn2)cc1	98.9*	10.8%	-3.4%	34.6%	28.0*	-8.8%
CN(C)C1CSSSC1	-6.7	·	·	·	-2.6	7.9%
CCCn1c2ccccc2c2nnc(SCC(=O)OC)nc21	-16.1	-19.6%	-14.6%	7.7%	-7.0	-2.0%
SMILES	Shiga toxin inh	Pf growth 48h	NS1 function inh	Pf growth 96h	Cycloheximide cs	FBPA Giardia inh
O=C(C1CCCCC1)N1CCN(S(=O)(=O)c2cccc([N+](=O)[O-])c2)CC1	-10.2	16.6%	5.5%	11.0%	-9.1	·
O=C1CC(C(=O)Nc2ccccc2)N=C(N2CCCCC2)N1 (configuration not stated)	17.8	21.3%	?	·	6.4	-0.7%
O=C(/C=C/c1cccc(Br)c1)NCC1CCCCC1	15.9	24.3%	-13.2%	?	6.3	4.0%
Cc1nc2ccc(Br)cc2c2c1CC(CO)O2 (configuration not stated)	-8.2	19.9%[0.00184 µM]	0.3%	-1.1%	-3.6	4.9%
Cc1cccc2[nH]c3c(N4CC=C(c5ccc(F)cc5)CC4)ncnc3c12	-4.3	10.4µM*	-44.5%	?	1.9	-10.9%
Cc1noc(C)c1-c1ccc2ncnc(NCc3ccc4c(c3)OCO4)c2c1	20.5	·	·	·	18.0	-8.5%
COC(=O)N/N=C/c1cc(C)n(-c2cccc3ccccc23)c1C	1.5	7.38µM*	1.6%	14.7µM*	-1.9	-15.5%
Cc1cc(=O)[nH]c(SCc2nnnn2-c2ccc(Cl)cc2)n1	-11.7	13.0%	5.9%	28.1%	-3.1	-10.2%
O=C(Cc1cccs1)NCc1ccco1	10.4	30.2%	-2.1%	·	-3.2	3.7%
CN(C)c1ccc(/C=N/NC(=O)c2ccccc2Cl)cc1	9.7	87.3%	-39.1%	-3.9%	34.9*	-5.5%
O=C1CCC(=O)N1CC(=O)N1CCCc2ccccc21	-11.8	43.4%	-5.8%	16.6%	-4.0	-5.6%
C[N+](C)(C)CC[N+]1(C)Cc2c(Cl)c(Cl)c(Cl)c(Cl)c2C1	·	-10.1%	·	0.239µM*	·	-0.4%
O=C1NN(c2ccc(F)cc2)C(=O)/C1=C\c1cnn(-c2ccccc2)c1	-3.4	31.7%	2.4%	30.7%	-1.3	1.6%
COc1ccc(C(=O)Nc2ccc3c(c2)nc2n3CCSC2)cc1	86.0*	?	-4.7%	56.4%	44.7*	-11.4%
C=C1c2cc3c(cc2NC(=S)N1Cc1ccccc1)OCO3	-2.9	11.7µM*	11.8%	?	11.5	-13.2%
COc1ccc(C2c3ccc4ccccc4c3Oc3ncn(Cc4ccco4)c(=N)c32)cc1OC (configuration not stated)	-9.2	13.1µM*	?	?	-2.6	-4.0%
O=C1CC(C(=O)O)(c2ccccc2)c2cccc(F)c21 (configuration not stated)	-7.3	13.3%	4.4%	1.3%	6.8	7.0%

Compound activity (PubChem BioAssay)
